Experimental data reported in PubChem BioAssay.
Active and inactive are the calls of the source. Unless noted, no rule for the calls is given here.

Tests used:
[1] = resazurin metabolic signal in HepG2 cells – cell-based, resazurin fluorescence, 24 h, PK04 Diversity Set, profiling panel (AID 1172); conditions: HepG2 viability, higher = more signal
[2] = budding yeast growth changes without added modifier – OD600, strain BY4716, 24 h, basal condition, primary screen (AID 1173); conditions: S. cerevisiae BY4716 growth, OD600, 24 h; higher = more signal, called active from +8 up or from −8 down
[3] = viability profiling in MM1S myeloma cells – cell-based, resazurin fluorescence, basal, 24 h, PK04 Diversity Set, profiling panel (AID 1174); conditions: higher = more signal, called active from +8 up or from −8 down;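 also: MM1S multiple myeloma cell line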
[4] = biological target: Dihydroorotate dehydrogenase (quinone), mitochondrial (Plasmodium falciparum (isolate 3D7)) (UniProt Q08210); test: inhibition of P. falciparum DHODH – biochemical, C-terminal His tag, absorbance 600 nm, primary screen (AID 1175); conditions: PfDHODH enzyme, DCIP absorbance 600 nm; higher = more signal, called active from +8 up or from −8 down;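 also: recombinant parasite enzyme with a five histidine tag at its C terminus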
Chain of Dihydroorotate dehydrogenase (quinone), mitochondrial (Plasmodium falciparum (isolate 3D7)) (Q08210 whole entry, looked up): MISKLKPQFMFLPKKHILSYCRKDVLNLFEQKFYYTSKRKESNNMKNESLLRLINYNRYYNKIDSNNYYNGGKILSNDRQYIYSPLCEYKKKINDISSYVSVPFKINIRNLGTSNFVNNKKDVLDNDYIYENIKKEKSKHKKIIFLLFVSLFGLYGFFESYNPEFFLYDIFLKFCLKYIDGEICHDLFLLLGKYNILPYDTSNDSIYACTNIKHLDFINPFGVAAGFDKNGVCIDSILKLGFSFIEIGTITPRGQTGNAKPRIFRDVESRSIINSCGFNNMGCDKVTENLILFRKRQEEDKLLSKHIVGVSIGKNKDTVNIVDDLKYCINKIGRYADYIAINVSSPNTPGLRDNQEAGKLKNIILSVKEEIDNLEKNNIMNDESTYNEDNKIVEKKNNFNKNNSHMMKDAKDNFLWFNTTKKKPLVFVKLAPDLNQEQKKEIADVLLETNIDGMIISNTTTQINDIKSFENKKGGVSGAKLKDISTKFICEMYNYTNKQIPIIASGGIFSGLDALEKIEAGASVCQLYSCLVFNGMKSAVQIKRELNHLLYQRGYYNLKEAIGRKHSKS

[5] = inhibition of PAO1 biofilm formation – strain PAO1, LB-PBS medium, absorbance 600 nm, primary screen (AID 1176); conditions: P. aeruginosa PAO1 growth/biofilm, A600, 12 h; higher = more signal
[6] = growth modulation of vineyard yeast isolate – strain RM11-1a, OD600, basal, 24 h, primary screen (AID 1177);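 also: cultures grown under basal conditions with no added stressor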; conditions: S. cerevisiae RM11-1a growth, OD600, 24 h; higher = more signal, called active from +8 up or from −8 down
[7] = growth of efflux-deficient E. coli DRC39 – strain DRC39, OD650, 24 h, E. coli filamentation inducers, primary screen (AID 1178);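 also: growth measured as culture turbidity by optical density at 650 nm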; conditions: E. coli DRC39 acrAB, higher = more signal, called active from +8 up or from −8 down
[8] = growth of efflux-deficient E. coli DRC39 – strain DRC39, OD650, 48 h, E. coli filamentation inducers, primary screen (AID 1179);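 also: screen aims at cell division blockers that make cells filament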; conditions: E. coli DRC39 delta-acrAB growth, higher = more signal, called active from +8 up or from −8 down
[9] = viability profiling in RPMI8226 myeloma cells – cell-based, resazurin fluorescence, basal, 24 h, PK04 Diversity Set, profiling panel (AID 1180); conditions: higher = more signal;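 also: RPMI8826 multiple myeloma cell line at 5000 cells per well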
[10] = biological target: E3 ubiquitin-protein ligase XIAP (Homo sapiens) (UniProt P98170); test: small molecules binding XIAP protein – biophysical, small-molecule microarray, fluorescence 635 nm, primary screen (AID 1181); conditions: higher = more signal;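 also: score merges 667 nm emission and signal to noise over triplicate slides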
Chain of E3 ubiquitin-protein ligase XIAP (Homo sapiens) (P98170 whole entry, looked up, the tested form may be a part): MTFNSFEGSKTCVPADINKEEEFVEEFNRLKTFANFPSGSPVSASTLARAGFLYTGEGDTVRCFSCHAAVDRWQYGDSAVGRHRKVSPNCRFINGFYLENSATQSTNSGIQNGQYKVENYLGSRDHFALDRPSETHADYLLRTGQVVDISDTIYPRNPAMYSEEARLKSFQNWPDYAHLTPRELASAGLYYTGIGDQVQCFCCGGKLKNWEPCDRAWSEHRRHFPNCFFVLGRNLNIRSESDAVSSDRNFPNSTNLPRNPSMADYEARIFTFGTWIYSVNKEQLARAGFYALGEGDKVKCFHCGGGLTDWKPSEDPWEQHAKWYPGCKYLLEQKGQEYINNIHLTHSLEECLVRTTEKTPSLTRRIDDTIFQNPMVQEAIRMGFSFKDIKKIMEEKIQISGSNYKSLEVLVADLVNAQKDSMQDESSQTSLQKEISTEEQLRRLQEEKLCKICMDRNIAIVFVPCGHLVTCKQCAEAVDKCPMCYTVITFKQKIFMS

[11] = tested on: XIP peptide (Xip251-270) binding; test: XIP fragment 251-270 binding compounds – biochemical, small-molecule microarray, fluorescence 635/667 nm, 0.1 µg/mL protein, primary screen (AID 1182); conditions: fluorescent protein binding, 635 nm, higher = more signal, called active from +8 up or from −8 down
XIP peptide (Xip251-270) = test: compounds binding XIP fragment 251-270 – biochemical, small-molecule microarray, fluorescence 635/667 nm, 0.5 µg/mL protein, primary screen (AID 1183); conditions: fluorescence 635 nm, higher = more signal
[12] = blood-stage malaria parasite viability loss – strain 3D7, DAPI fluorescence, 100 nL, primary screen (AID 1184);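 also: parasites grown inside human red blood cells in medium with human serum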; conditions: P. falciparum 3D7 growth, 3 d, higher = more signal
[13] = biological target: Homeobox protein Hox-A13 (Mus musculus) (UniProt Q62424); test: disruptors of Hoxa13 oligonucleotide interaction – biochemical, fluorescence polarization, labeled oligonucleotide, primary screen (AID 1185); conditions: Hoxa13:DNA binding, 15 min, higher = more signal, called active from +8 up or from −8 down
Chain of Homeobox protein Hox-A13 (Mus musculus) (Q62424 whole entry, looked up): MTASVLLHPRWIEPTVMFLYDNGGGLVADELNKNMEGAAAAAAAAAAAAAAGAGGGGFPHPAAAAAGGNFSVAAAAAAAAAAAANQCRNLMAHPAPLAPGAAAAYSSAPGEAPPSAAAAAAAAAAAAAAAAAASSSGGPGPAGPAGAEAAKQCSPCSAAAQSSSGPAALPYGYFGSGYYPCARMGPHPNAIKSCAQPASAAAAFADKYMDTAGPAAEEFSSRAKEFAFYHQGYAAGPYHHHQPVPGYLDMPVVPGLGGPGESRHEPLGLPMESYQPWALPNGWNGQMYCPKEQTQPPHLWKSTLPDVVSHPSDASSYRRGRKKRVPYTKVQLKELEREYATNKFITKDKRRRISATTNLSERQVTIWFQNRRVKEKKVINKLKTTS

[14] = blockers of DNA damage checkpoint Chk1 activation – imaging, HeLa, hydroxyurea, phospho-Chk1 antibody, percent positive cells, primary screen (AID 1186); conditions: hydroxyurea-induced phospho-Chk1 immunofluorescence imaging, higher = more signal
[15] = blockers of DNA damage checkpoint Chk1 activation – imaging, HeLa, hydroxyurea, phospho-Chk1 nuclear intensity, primary screen (AID 1187); conditions: hydroxyurea-induced phospho-Chk1 immunofluorescence imaging, higher = more signal

Structure (SMILES) | z-score [1] | z-score [2] | z-score [3] | composite z-score [4] | z-score [5] | z-score [6] | z-score [7] | z-score [8] | z-score [9] | composite z-score [10] | composite z-score [11] | composite z-score (XIP peptide (Xip251-270)) | z-score [12] | z-score [13] | z-score [14] | z-score [15]
C=CC[C@]1(C(=O)O)COC(c2ccc(OCCCO)cc2)=N1 | 0.264 | 0.32 (inactive) | 0.546 (inactive) | 0.146 (inactive) | 0.37 (inactive) | -0.643 (inactive) | -0.353 (inactive) | -0.201 (inactive) | -0.1 | 0.1 | 0.324 (inactive) | 0.614 | -0.12 | -0.685 (inactive) | -0.173 (inactive) | -0.315 (inactive)
COC(=O)c1c2oc(c1C(=O)OC)C(=O)N(Cc1ccccc1)Cc1cn(nn1)C[C@H](Cc1ccccc1)NC(=O)N[C@H](CO)CC2 | 1.18 | -1.78 (inactive) | 0.312 (inactive) | -0.519 (inactive) | 0.231 (inactive) | -1.38 (inactive) | 1.33 (inactive) | 1.89 (inactive) | 1.16 | 0.725 | -0.255 (inactive) | -0.057 | -0.886 | -4.5 (inactive) | -0.962 (inactive) | -0.745 (inactive)
O=C1O[C@H](c2ccccc2)[C@H](c2ccccc2)N2[C@H]1[C@@H](C(=O)N1CCN(c3ncccn3)CC1)[C@]1(C(=O)Nc3ccc(C#CC4(O)CCCCCC4)cc31)[C@H]2c1ccc(OCCO)cc1 | 0.204 | 1.82 (inactive) | -0.484 (inactive) | -0.884 (inactive) | 3.52 (inactive) | 3.34 (inactive) | -0.427 (inactive) | -0.0689 (inactive) | 0.478 | 0.258 | 2.51 (inactive) | 0.781 | -2.13 | 0.271 (inactive) | 0.354 (inactive) | 0.527 (inactive)
[N-]=[N+]=NCc1ccccc1C[C@@]1(C(=O)N2CCCCC2)N=C(c2ccc(OCCCO)cc2)O[C@@H]1c1ccccc1 | -0.876 | -0.59 (inactive) | -5.49 (inactive) | 1.53 (inactive) | 0.137 (inactive) | 1.95 (inactive) | 0.297 (inactive) | 0.696 (inactive) | -4.9 | -0.279 | -0.194 (inactive) | 0.434 | -2.38 | -4.86 (inactive) | -0.219 (inactive) | -0.234 (inactive)
[N-]=[N+]=Nc1ccccc1C[C@]1(C(=O)N2CCOCC2)N=C(c2ccc(OCCCO)cc2)O[C@H]1c1ccccc1 | 1.32 | -0.576 (inactive) | -1.25 (inactive) | 0.404 (inactive) | -0.608 (inactive) | 1.05 (inactive) | 1.11 (inactive) | 0.356 (inactive) | 0.101 | 0.0761 | 0.511 (inactive) | 0.748 | -2.03 | -5.32 (inactive) | -0.47 (inactive) | -0.106 (inactive)
CCCC[C@@H](O)C1=C(COc2ccccc2)C[C@H]2C(=O)N(C)C(=O)[C@H]2[C@H]1CO | -0.0624 | -3.78 (inactive) | 0.147 (inactive) | -1.85 (inactive) | 0.613 (inactive) | -3.3 (inactive) | 1.6 (inactive) | 1.41 (inactive) | 0.296 | -0.127 | -0.35 (inactive) | -0.442 | -0.764 | -3.48 (inactive) | -1.66 (inactive) | -1.41 (inactive)
C=CCN1C(=O)[C@@]2(CCS(=O)(=O)c3ccccc3)N=C(c3ccc(OCCCO)cc3)O[C@H]2c2ccccc21 | -0.436 | 0.698 (inactive) | -0.427 (inactive) | -0.218 (inactive) | 0.563 (inactive) | 1.45 (inactive) | -0.0209 (inactive) | 0.242 (inactive) | -2.12 | -0.0421 | 0.404 (inactive) | 0.713 | -2.05 | -2.47 (inactive) | -0.477 (inactive) | -0.37 (inactive)
CN1C(=O)C2C=CC(C(O)COCc3ccccc3)N(N(c3ccccc3)c3ccccc3)C2C1=O (centres undefined) | 0.669 | -2.9 (inactive) | -0.902 (inactive) | -0.0748 (inactive) | 1.04 (inactive) | 0.591 (inactive) | 0.202 (inactive) | 0.0087 (inactive) | -0.861 | 0.0537 | 0.441 (inactive) | 0.74 | -0.144 | -0.885 (inactive) | -0.0138 (inactive) | -0.35 (inactive)
COC(=O)c1ccc([C@H](NC(=O)c2ccco2)[C@]2(C)C[C@H]2C2CCCCC2)cc1 | -2.18 | 1.23 (inactive) | -0.806 (inactive) | -0.751 (inactive) | 0.619 (inactive) | 0.158 (inactive) | -0.827 (inactive) | -0.565 (inactive) | -2.26 | -0.0668 | -0.235 (inactive) | -0.727 | -0.414 | -2.66 (inactive) | 0.089 (inactive) | -0.229 (inactive)
CN(C)C(=O)[C@@]1(Cc2ccccc2CN=[N+]=[N-])N=C(c2ccc(OCCCO)cc2)O[C@H]1c1ccccc1CN=[N+]=[N-] | -1.43 | 1.12 (inactive) | -2.15 (inactive) | 2.07 (inactive) | 1.35 (inactive) | 2.07 (inactive) | 0.117 (inactive) | -0.435 (inactive) | -3.29 | 0.172 | 0.105 (inactive) | 0.707 | -2.15 | -2.04 (inactive) | -0.0765 (inactive) | 0.127 (inactive)
CCOC(=O)C[C@H]1[C@H](OC(=O)c2cc3ccccc3oc2=O)[C@@H](NC(=O)c2ccc(-c3ccccc3)cc2)c2cc(OCCCO)ccc2N1C(=O)c1ccccc1 | -0.638 | -1.79 (inactive) | -0.005 (inactive) | -2.74 (inactive) | -0.329 (inactive) | -0.272 (inactive) | -0.466 (inactive) | -0.878 (inactive) | -0.24 | 0.164 | 0.411 (inactive) | 0.701 | -1.95 | 0.455 (inactive) | 0.443 (inactive) | 0.769 (inactive)
C=C(C(=O)CC[C@@H](OC(C)=O)c1ccc(CO)o1)C(C)C | -0.192 | -0.788 (inactive) | 0.0874 (inactive) | -1.75 (inactive) | 2.05 (inactive) | -0.396 (inactive) | -0.351 (inactive) | -0.374 (inactive) | 0.0268 | 0.68 | 0.164 (inactive) | 0.656 | -0.14 | -4.08 (inactive) | 0.257 (inactive) | 0.636 (inactive)
COc1cccc(/C=C/C=O)c1 | 0.445 | -6.49 (inactive) | -0.687 (inactive) | -0.0136 (inactive) | -0.131 (inactive) | 0.0721 (inactive) | 0.635 (inactive) | 0.403 (inactive) | 0.884 | -0.0224 | 0.421 (inactive) | -0.453 | 1.1 | -0.396 (inactive) | 0.36 (inactive) | 0.769 (inactive)
[N-]=[N+]=Nc1ccccc1[C@H]1OC(c2ccc(OCCCO)cc2)=N[C@@]1(Cc1ccccc1)C(=O)N1CCCCC1 | -1.16 | -0.722 (inactive) | -3.61 (inactive) | -0.827 (inactive) | 0.603 (inactive) | 1.97 (inactive) | 0.359 (inactive) | 0.617 (inactive) | -4.52 | 0.0197 | 0.391 (inactive) | 0.664 | -1.95 | -2.71 (inactive) | -0.549 (inactive) | -0.463 (inactive)
CC(CO)N1C(=O)[C@@H]2[C@H]3C(=O)OCC=C[C@H]3OC23C=CCN(Cc2ccccc2)C(=O)[C@@H]13 (some centres undefined) | 1.44 | -0.319 (inactive) | 1.01 (inactive) | -1.07 (inactive) | 0.745 (inactive) | -1.21 (inactive) | 0.518 (inactive) | 0.075 (inactive) | 1.28 | 0.184 | -0.542 (inactive) | 0.189 | -0.379 | -2.5 (inactive) | -0.539 (inactive) | -0.113 (inactive)
CC1=C[C@@]2(CO)C(=O)[C@]3(CO3)[C@@H]1[C@H]1[C@]2(C)C=C(CO)C(=O)[C@]12CO2 | 0.693 | -2.6 (inactive) | -0.54 (inactive) | -2.12 (inactive) | -0.614 (inactive) | -0.813 (inactive) | 0.477 (inactive) | 0.655 (inactive) | 0.483 | -0.227 | 0.188 (inactive) | 0.454 | -1.27 | -4.58 (inactive) | -0.441 (inactive) | -0.35 (inactive)
C=CC[C@@]1(C(=O)N2CCOCC2)N=C(c2ccc(OCCCO)cc2)O[C@@H]1c1ccccc1CN=[N+]=[N-] | 0.0491 | 0.0155 (inactive) | 0.118 (inactive) | 0.159 (inactive) | 0.137 (inactive) | -0.109 (inactive) | -0.0245 (inactive) | 0.443 (inactive) | -0.052 | 0.184 | 0.74 (inactive) | 0.758 | -2.26 | -5.78 (inactive) | 0.0151 (inactive) | 0.349 (inactive)
C=CCC(OC(C)=O)[C@@H]1[C@@H](N(Cc2ccc(-c3ccccc3)cc2)C(=O)Cc2ccc(F)cc2)c2cc(OCCCO)ccc2N1C(=O)Cc1ccc(OC)cc1 (some centres undefined) | -0.939 | 0.637 (inactive) | 0.0774 (inactive) | -0.433 (inactive) | -0.431 (inactive) | 0.313 (inactive) | -0.455 (inactive) | -0.14 (inactive) | -0.103 | 0.0757 | 0.0187 (inactive) | -0.308 | -0.939 | -2.3 (inactive) | -0.245 (inactive) | -0.23 (inactive)
O=C(NCC(F)(F)F)[C@@H]1c2ccccc2C(=O)N(Cc2ccccc2C(F)(F)F)[C@H]1c1ccc(CO)cc1 | -0.0877 | 0.0223 (inactive) | -0.474 (inactive) | -0.184 (inactive) | 0.292 (inactive) | -0.246 (inactive) | -0.308 (inactive) | 0.263 (inactive) | -0.853 | -0.184 | 0.774 (inactive) | 0.374 | -0.485 | -2.95 (inactive) | 0.0364 (inactive) | -0.0409 (inactive)
